# From PubChem
# In the library only some 2.9% were active in any assay of this set; here they are far more common.
# N-glyco inh = blocks N-linked glycosylation in D54 reporter cells | D54 ERlucT glycosylation luciferase reporter, 24 h; percent of 100 nM tunicamycin response | AID 588692 | reporter increase, % at 12.5 µM | 0.23% of 360,000 active;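 active = mean luciferase reporter signal, scaled so untreated is 0 and the glycosylation-blocking control 100, at or above a set limit in every replicate; inconclusive = mean reaches the limit but not every replicate does; inactive = mean below the limit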;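 also: luciferase carries N-glycosylation sites so blocking glycosylation raises the light; 0% = median of neutral control wells and 100% = median of 100 nM tunicamycin wells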
# Wnt bcat act = activates Wnt/beta-catenin signaling in a reporter cell assay | 1.2% of 300,000 active | AID 743398 | activation, % at 9.35 µM | activator, plate reader; in the data active = activation above about 30%, passing the limit was not always enough; inconclusive = no clear call, values can overlap the other calls;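 also: 0% = neutral control wells and 100% = positive control wells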
# MITF TRPM1 HTS = activators of MITF-driven TRPM1 promoter activity in SK-MEL-5 cells. SK-MEL-5 TRPM1-promoter luciferase, 24 h; % of positive control, neutral wells = 0. activation, % at 12.5 µM. 0.75% of 300,000 active;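 active = mean activation of at least 80% with every replicate also reaching 80%; inconclusive = mean reaches 80% but some replicate falls short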;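 also: 0% = neutral control wells and 100% = parthenolide positive control wells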
# PfHsp90 set2 = reduces growth (ATP signal) of yeast expressing P. falciparum Hsp90; S. cerevisiae expressing PfHsp90, BacTiter-Glo ATP, 48 h; yeast lacking PDR1 and PDR3 efflux regulators; inhibition, % at 9.4 µM; 0.32% of 310,000 active; AID 504621;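 active = every replicate shows inhibition above about 80%, whatever the replicate mean, limit read from the data; inconclusive = mean inhibition reaches the set limit but some replicate falls short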;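 also: 0% = DMSO neutral controls and 100% = 20 µM radicicol positive controls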
# NSD2 inh = blocks human histone methyltransferase NSD2 | NSD2 peptide methylation, AlphaScreen, 120 min | inhibition, % at 12.5 µM | 0.54% of 310,000 active | AID 743445; in the data active = inhibition above about 50%
# Target sequence (O96028 whole entry, looked up): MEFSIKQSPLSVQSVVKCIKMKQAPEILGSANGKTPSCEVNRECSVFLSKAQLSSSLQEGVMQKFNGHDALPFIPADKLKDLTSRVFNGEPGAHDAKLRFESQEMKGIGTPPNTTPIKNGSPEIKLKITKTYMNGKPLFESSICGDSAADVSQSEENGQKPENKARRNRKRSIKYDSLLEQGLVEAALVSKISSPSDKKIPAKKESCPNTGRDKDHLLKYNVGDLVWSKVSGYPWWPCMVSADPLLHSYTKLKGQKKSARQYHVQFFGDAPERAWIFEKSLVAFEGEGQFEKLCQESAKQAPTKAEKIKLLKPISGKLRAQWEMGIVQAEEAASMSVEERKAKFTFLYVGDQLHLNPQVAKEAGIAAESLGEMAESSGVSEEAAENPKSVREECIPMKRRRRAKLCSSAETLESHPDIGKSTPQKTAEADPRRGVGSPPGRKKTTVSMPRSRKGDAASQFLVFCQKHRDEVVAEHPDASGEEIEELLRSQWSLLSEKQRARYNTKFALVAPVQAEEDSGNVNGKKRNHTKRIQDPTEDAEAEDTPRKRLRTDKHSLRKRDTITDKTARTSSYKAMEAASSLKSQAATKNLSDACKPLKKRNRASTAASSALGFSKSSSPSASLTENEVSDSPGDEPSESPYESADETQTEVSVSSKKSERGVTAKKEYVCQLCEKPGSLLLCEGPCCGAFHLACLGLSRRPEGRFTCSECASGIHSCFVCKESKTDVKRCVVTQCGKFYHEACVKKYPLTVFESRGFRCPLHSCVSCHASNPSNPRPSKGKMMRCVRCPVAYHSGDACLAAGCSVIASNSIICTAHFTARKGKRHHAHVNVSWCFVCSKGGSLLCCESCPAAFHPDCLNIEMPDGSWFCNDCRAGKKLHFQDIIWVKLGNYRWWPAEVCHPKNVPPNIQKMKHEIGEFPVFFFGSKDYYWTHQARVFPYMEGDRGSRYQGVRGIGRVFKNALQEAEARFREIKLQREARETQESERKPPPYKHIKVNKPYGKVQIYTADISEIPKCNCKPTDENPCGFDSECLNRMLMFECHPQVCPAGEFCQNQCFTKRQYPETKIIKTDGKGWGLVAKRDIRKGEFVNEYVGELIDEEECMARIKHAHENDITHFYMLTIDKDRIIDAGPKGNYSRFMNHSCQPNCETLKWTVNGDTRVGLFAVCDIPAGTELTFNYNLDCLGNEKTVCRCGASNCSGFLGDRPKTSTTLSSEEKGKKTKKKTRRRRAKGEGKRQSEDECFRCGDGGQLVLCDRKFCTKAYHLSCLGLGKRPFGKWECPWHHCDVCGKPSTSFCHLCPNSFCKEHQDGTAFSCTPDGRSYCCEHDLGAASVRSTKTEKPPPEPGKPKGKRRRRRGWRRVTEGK
# TRPM1 prom inh = inhibitors of MITF-driven TRPM1 promoter in melanoma cells. inhibition, % at 12.5 µM. SK-MEL-5 TRPM1 promoter luciferase, 24 h. 0.83% of 330,000 active;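 active = mean inhibition across replicates of 60% or more, whatever share of single replicates reaches that level; inconclusive = some that reach 60%, reason not given; inactive = mean inhibition across replicates below 60%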
# * = called active by the depositor; ? = inconclusive; . = no result given; + = active, no number.
SMILES,N-glyco inh,Wnt bcat act,MITF TRPM1 HTS,PfHsp90 set2,NSD2 inh,TRPM1 prom inh
Cc1ccc(NC(=O)c2ccc(F)cc2)nc1,-2.5,51.4*,61.1,9.7,-0.1,-60.7
O=C(CC(=O)c1ccccc1)Nc1ccccc1,0.1,34.5*,.,-2.5,-2.7,-66.6
Clc1ccc(-c2ccc(SCc3ccccn3)nn2)cc1,-0.2,36.5*,116.0*,-10.0,1.3,-122.0
O=C1OCC2=Nc3cccc4cccc(c34)N12,.,-1.2,.,.,-2.6,.
CCOC(=O)c1ccc(NC(=O)c2ccccc2)cc1,-2.8,18.9,113.8*,-0.8,-1.1,-107.2
O=C(C1CCN(c2cncnc2)CC1)N1CCOCC1,.,.,.,.,-0.4,.
O=[N+]([O-])c1cc(S(=O)(=O)Nc2ccccc2)ccc1N1CCN(c2ccc(O)cc2)CC1,3.1,1.5,-8.2,11.4,1.7,12.0
CC(C)(C)C(=O)c1c(N)[nH]c(C(=O)c2ccccc2)c1-c1ccc(Br)cc1,.,-2.7,.,.,.,.
Cc1c(S(=O)(=O)N2CCCC2)c(=O)n(C)c(=O)n1C,4.9,-0.6,-2.4,.,2.4,4.4
COC(=O)[C@]12C[C@H](CC(=O)NCCc3ccccc3OC)C(=O)N(CCC3=CCCCC3)C1=C[C@H](C(C)(C)C)O[C@@H]2C,.,-16.0,.,.,.,.
Cc1ccc(OC(=O)CCC(=O)NC(C)c2ccccc2)cc1 (stereo not given),5.6,2.5,5.8,-7.9,.,-4.2
Cc1cccc(-c2cc(N)n(-c3ccccc3)n2)c1,-7.6,-1.4,86.8*,11.4,0.9,-86.0
NNC(=O)c1ccc2nc(-c3ccc(Br)cc3)cn2c1,116.1*,15.8,92.8*,54.9,-0.6,-90.8
COCC(=O)Nc1ccccc1C(=O)Nc1ccc(OC)cc1,-0.5,35.5*,48.1,0.4,-1.9,-45.4
Cc1ccc(C(=O)CC(=O)c2ccc(C)cc2O)cc1,2.1,7.1,12.5,5.4,-0.8,-14.4
CCOc1ccc(Cl)cc1CSc1ncn[nH]1,-2.3,-3.0,0.2,-2.4,-0.5,-3.6
C=CC(C)(C)c1c(O)c(CC=C(C)C)c(O)c2c(=O)c3ccc(O)c(O)c3oc12,-19.8,.,.,105.5*,.,.
O=C(Cn1ncc(Cl)c(Cl)c1=O)NCC1CCCCC1,3.5,-12.6,-91.8,-25.3,0.1,91.9*
Cc1cc(F)ccc1C(O)c1ncc(-c2cccc(OCc3ccccc3)c2)[nH]1 (stereo not given),-3.2,-3.5,.,.,0.2,.
Cc1csc(NC(=O)c2cnccn2)n1,1.3,.,.,-16.2,-2.0,-44.2
O=C(Nc1ccc2c(c1)OCO2)c1ccccn1,-4.8,45.9*,58.3,0.5,4.7,-47.1
CCNC(=O)COc1ccc(OCc2ccccc2)cc1,-0.3,14.6,31.5,-11.8,-10.6,-32.0
COc1cc(SC)ccc1C(=O)Nc1ccccc1,0.6,33.9*,.,-26.2,-0.9,-28.4
c1cc2cc(-c3c(-c4ccc5c(c4)OCO5)noc3-c3ccsc3)ccc2[nH]1,-1.2,32.9*,41.9,3.3,.,-39.3
NC(=O)c1cccc(-c2noc(-c3ccccc3F)n2)c1,-7.3,5.9,31.9,-15.3,.,-30.8
SMILES,N-glyco inh,Wnt bcat act,MITF TRPM1 HTS,PfHsp90 set2,NSD2 inh,TRPM1 prom inh
COc1cccc(C(=O)Cn2c(Br)nc3c2c(=O)n(C)c(=O)n3C)c1,-2.9,48.9*,-21.7,0.2,-3.0,21.8
CC1=C(C)/C(=N\OS(=O)(=O)c2ccccc2)C=CC1=O,4.3,.,-44.0,105.8*,.,44.3
CN(C)S(=O)(=O)c1ccc(N2CCCC2)c(C(=O)Nc2nc(-c3ccc(F)cc3)cs2)c1,20.4,-6.1,-23.2,-30.5,-2.7,24.6
O=c1cc(N=Nc2ccc(Cl)cc2)[nH]c(=O)[nH]1,70.3*,-6.5,0.1,29.9,20.2,-0.4
Cc1nn(Cc2ccccc2)c(Cl)c1C(=O)NCCc1ccccc1,-6.0,47.3*,60.1,5.7,-4.3,-56.2
COc1ccc(/C=N/N2C(=N)SCC2=O)cc1,-3.7,9.1,11.7,-34.2,4.6,-12.4
COc1ccc(NC(=O)c2ccc(Br)o2)cc1,-2.2,?,78.4,.,.,-80.6
Nc1c(OS(=O)(=O)c2ccccc2)cccc1OS(=O)(=O)c1ccccc1,-3.4,59.7*,.,.,-1.4,.
N#Cc1ccccc1NC(=O)C1SC(=Nc2ccccc2)C(C(=O)Nc2ccc(Cl)cc2)=C1N (stereo not given),-4.6,-1.2,-69.8,.,.,72.2*
NS(=O)(=O)c1ccc(NC(=O)Nc2ccccc2)cc1,2.6,14.2,12.9,-1.1,0.8,-16.5
Nc1[nH]c(C(=O)c2ccccc2)c(-c2ccc(Cl)cc2F)c1C(=O)NCCc1c[nH]c2ccccc12,.,3.7,.,.,-1.4,.
O=C(C(=O)N1CCC(CNS(=O)(=O)c2ccc(C(F)(F)F)cc2)CC1)c1cccs1,.,-4.8,.,.,-3.6,.
COc1ccc(Cn2c(C)cc(O)cc2=O)cc1,.,-5.0,.,.,.,.
Cc1cc(O)cc(=O)n1-c1cc(C(F)(F)F)cc(C(F)(F)F)c1,.,-4.4,.,.,.,.
COc1ccc(NC(=O)c2ccc([N+](=O)[O-])o2)cc1,30.9*,0.9,.,-2.8,4.4,28.1
COc1ccc2nc3ccccc3nc2c1,13.4,-1.8,93.0*,-13.9,.,-81.5
Cn1c(=O)c2c(ncn2CC(=O)NC[C@H]2O[C@@H](n3cnc4c(N)ncnc43)[C@H](O)[C@@H]2O)n(C)c1=O,0.9,-0.8,-0.8,32.1,.,1.4
O=C(N/N=C/c1ccc([N+](=O)[O-])o1)c1cc2ccccc2o1,-2.5,8.7,-97.0,3.0,11.1,98.0*
COC(=O)c1c(NC(=O)CCC(=O)O)sc(Cc2ccccc2)c1C,-0.1,6.8,-0.3,7.0,0.5,5.7
CCCC/C=C1/CCC(CN(C)C)C1=O (stereo not given),1.3,.,.,10.1,-2.0,74.5*
CC(C)c1[nH]nc2c1C(c1ccccc1)N(c1ccccc1)C2=O (stereo not given),.,-2.3,.,.,0.6,.
CCOC(=O)N1c2ccccc2Sc2ccccc21,0.7,1.2,-7.2,.,-3.7,8.2
N#C/C(=C/c1ccc(N2CCCCCC2)o1)c1cccc(F)c1,14.3,.,85.6*,-34.9,1.0,-85.5
CCOC(=O)[C@@H]1[C@H]2COc3ccc(Br)cc3[C@@H]2N2C(=O)N(c3ccc(C)cc3)C(=O)[C@@]12C,1.0,2.0,3.9,7.2,.,-5.3
CCOC(=O)c1c(C)oc2c1c(CN1CCN(C(=O)OCC)CC1)c(O)c1ccccc12,0.2,-1.1,74.0,-5.9,0.4,-68.8
CCN(CC)c1ccc(NC(=O)C(C)C)cc1,0.6,.,5.6,.,3.8,-2.5
